Most compounds without a hit are left out; they make up all but 10% or so of the library.
JMJD2A Tudor inh – blocks the human JMJD2A Tudor domain | O75164 | AlphaScreen JMJD2A-Tudor / H3K4me3 peptide binding | Potency, µM (top dose mostly 114 µM), without a hit: at the top dose activity change, negative = inhibition, hits mostly inhibitors | 4.4% of 390,000 active | AID 504339; note: % is set by controls: 0 for no effect and ±100 for the full control effect; nearly all actives have a fitted effect of over 50% in size
GLS inh – inhibitors of human glutaminase (GLS); O94925; GLS enzymatic activity, qHTS titration; Potency, µM (highest dose often 45.5 µM), for inactives: top-dose activity change, negative = inhibition, hits mostly inhibitors; 0.21% of 410,000 active; note: % is set by controls: 0 for no effect and ±100 for the full control effect
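Enzyme dispensed in phosphate buffer (45 mM, pH 8.2, 0.02% Tween-20), compounds pinned in, then 1 mM L-glutamine solution and the glutamate oxidase–HRP–Amplex Red mix added; fluorescence read immediately and again after 30 min at room temperature.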
G9a inh – inhibitors of human histone lysine methyltransferase G9a; 8.8% of 350,000 active; G9a H3K9 monomethylation, AlphaScreen, 2 h; Potency, µM (titrated, usually from 102 µM), inactives show at the top dose activity, negative = inhibition, usual class: inhibitors; note: % is set by controls: 0 for no effect and ±100 for the full control effect; nearly all actives have a fitted effect of over 75% in size
Target sequence (Q96KQ7 913-1193 limits assumed): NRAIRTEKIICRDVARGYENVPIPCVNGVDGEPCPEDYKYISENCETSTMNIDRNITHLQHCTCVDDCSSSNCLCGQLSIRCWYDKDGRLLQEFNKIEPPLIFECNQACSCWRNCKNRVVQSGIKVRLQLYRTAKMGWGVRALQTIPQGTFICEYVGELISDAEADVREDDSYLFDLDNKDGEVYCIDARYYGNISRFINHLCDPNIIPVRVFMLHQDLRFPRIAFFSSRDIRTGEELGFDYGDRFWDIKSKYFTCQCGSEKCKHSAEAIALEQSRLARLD
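Using a bead-based AlphaScreen, monomethylated H3K9 product from 2 h room-temperature reactions (G9a 20 nM, peptide 500 nM, SAM 20 uM) was detected with 0.5 ug/mL rabbit anti-H3K9me1 antibody.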
BAZ2B block – inhibitors of human BAZ2B bromodomain; AlphaScreen BAZ2B-H3K14Ac peptide displacement; Potency, µM (titrated, usually from 114 µM), for the others: top-dose activity change, negative = inhibition, hits mostly inhibitors; 4.4% of 360,000 active; note: % is set by controls: 0 for no effect and ±100 for the full control effect; nearly all actives have a fitted effect of over 60% in size
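Compounds, titrated to a top concentration of 110 uM, were incubated 30 min at room temperature with preformed BAZ2B/acetyl-K14 H3 peptide complex (50 nM each). Proximity signal was measured by AlphaScreen after 20 min with beads.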
HP1b chromo inh – blocks HP1-beta chromodomain binding to methylated histone tails; 0.56% of 390,000 active; Potency, µM (top dose mostly 114 µM), for the others: at the highest dose activity change, negative = inhibition, actives largely listed as inhibitors; AID 540317; AlphaScreen HP1-beta / biotin-H3K9me3 peptide binding; note: nearly all actives have a fitted effect of over 70% in size
Target sequence (P83916 whole entry, looked up): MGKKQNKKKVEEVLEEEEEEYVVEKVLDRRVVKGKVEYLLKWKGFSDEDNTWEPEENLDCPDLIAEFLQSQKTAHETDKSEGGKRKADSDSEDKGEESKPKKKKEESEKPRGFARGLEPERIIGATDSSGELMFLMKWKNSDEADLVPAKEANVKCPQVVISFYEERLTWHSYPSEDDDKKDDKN
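Compound inhibition of the preformed complex between 50 nM HP1-beta and 50 nM biotinylated H3K9me3 peptide was read by AlphaScreen. Buffer was PBS pH 7.4 with 0.01% Tween-20. Incubations ran 30 min at room temperature, with 10 ug/mL donor/acceptor beads.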
* marks the source's active call; other numbers are inactive results; ? = inconclusive; . = no result given; ! = repeats disagree; [ ] = dose if it differs, or a comment. Calls come from the whole dose curve; as a rule, active = well fitted curve in the direction sought with a large enough effect; inconclusive = small, poorly fitted or top-dose-only effect, or another doubt; inactive = no such curve, though single readings can be large; an effect the other way counts as inactive or inconclusive. Potency is the fitted concentration of half-maximal effect.

SMILES | JMJD2A Tudor inh | GLS inh | G9a inh | BAZ2B block | HP1b chromo inh
O=C(CCCn1c(=S)[nH]c2cc3c(cc2c1=O)OCO3)N1CCN(c2ncccn2)CC1 | ? | -11% | ? | -30% | 66%
O=C(O)C1CC(=O)N(c2ccc3c(c2)OCCO3)C1 (stereo unspecified) | 3.2µM* | -26% | -26%[59 µM] | ? | ?
COc1ccc(CN=Cc2[nH]c3ccc(Br)c(Cl)c3c2O)cc1 | ? | 0% | 4µM* | 45µM* | ?
O=C(CCCN1C(=O)/C(=C/c2ccccc2Cl)SC1=S)Nc1ccccn1 | 18µM* | -13% | 13µM* | ? | ?
Cc1ccc(C)c(N2CCN(C(c3ccc(N(C)C)cc3)c3nnnn3C(C)(C)C)CC2)c1 (stereo unspecified) | ? | 14% | 4.5µM* | -8% | -42%
Cc1cccc(-c2n[nH]c(=S)n2/N=C/c2ccc(C)s2)c1 | ? | 19% | 1.1µM* | -20% | 28%
O=C(CSc1ncnc2c1cnn2-c1ccc(F)cc1)NC1CCCC1 | -4% | 0% | . | -1% | 39%
Cc1cc(C)c(NC(=O)CN2CCN3CCCC3C2)c(C)c1 (stereo unspecified) | -10% | 10% | 11µM* | -6% | 18%
COc1ccccc1-c1cc(C(F)(F)F)nc(S(C)(=O)=O)n1 | -8% | 6% | ? | -6% | 90%
O=C(CNC1CCCC1)Nc1ccc(N2CCCCCC2)cc1 | 2.8µM* | ? | 5.6µM* | 22µM* | 40µM*
COc1ccccc1OS(=O)(=O)c1ccc(NC(C)=O)cc1 | -19% | 5% | -4%[59 µM] | -6% | 21%
CCCCn1c(-c2nn(C)c(C)c2Cl)n[nH]c1=S | 8.9µM* | -11% | 11µM* | 11%[57.1 µM] | -30%
CNS(=O)(=O)c1cccc(C(=O)OCC(=O)NC2CCCC2)c1 | 4% | -4% | -31%[2.33 µM] | -4% | 34%
Cc1c2cnn(-c3ccccc3)c(=O)c2c(C)n1CC(=O)N1CCN(c2ccc(F)cc2)CC1 | -22% | 7% | ? | -15% | -6%
CCOC(=O)C1CCCN(CCc2ccccc2)C1 (stereo unspecified) | 25µM* | 1% | 40µM* | ? | -33%
N#Cc1ccc(NC(=O)COC(=O)c2cccnc2Cl)cc1 | -10% | -7% | . | . | 21%
O=C(CNS(=O)(=O)c1ccccc1)NCc1ccco1 | 0% | 0% | 79µM* | -32% | 28%
O=C(NC(=S)N1CCCc2ccccc21)c1ccccc1 | ? | 6% | 29%[0.501 µM] | ? | -11%
CCc1cccc(C)c1NC(=O)C1CN(S(=O)(=O)c2ccccc2)CCN1S(=O)(=O)c1ccccc1 (stereo unspecified) | 1% | -5% | ? | 1% | 22%
Cc1ccc2[nH]c(=O)c(C(c3nnnn3Cc3ccccc3)N3CCc4ccccc43)cc2c1 (stereo unspecified) | ? | -13% | 28µM* | ? | -3%
c1ccc2c(OCCCCN3CCOCC3)cccc2c1 | 3.5µM* | 5% | . | 50µM* | ?
C/C(O)=C(/C#N)c1nc2ccccc2[nH]1 | -29% | 6% | 10µM* | ? | 34%
Cc1ccc(S(=O)(=O)N2C[C@H]3N(C(=O)OC(C)C)N(C(=O)OC(C)C)C[C@H](OC(=O)NCc4ccccc4F)[C@@]3(O)C2)cc1 | . | -1% | . | . | .
Cc1ccc(C2CC2C(=O)NNC(=S)Nc2cccc(Cl)c2)cc1 (stereo unspecified) | -34% | 11% | ? | -28% | -34%
CCCCN(C(=O)C1CCC1)c1c(N)n(CC(C)C)c(=O)[nH]c1=O | -17% | -1% | -38% | 8% | 5%
SMILES | JMJD2A Tudor inh | GLS inh | G9a inh | BAZ2B block | HP1b chromo inh
Cn1c(-[n+]2c(-c3ccccc3)cc(-c3ccccc3)cc2-c2ccccc2)nc2cc([N+](=O)[O-])ccc21 | -10% | -1% | 1.8µM* | 40µM* | 17%
CC(C)COc1ccc(C(=O)OCCN2CCCCC2)cc1 | -19% | -1% | 19%[2.33 µM] | 4% | 73%
CCn1c(=O)c(=O)n(CC)c2cc(N3CCCCC3)c(NC(=O)c3ccccc3OC)cc21 | -1% | -9% | -13%[59 µM] | -1% | 37%
Cc1nc2ccc(NC(=O)NCCO)cc2s1 | -11% | -8% | 9%[59 µM] | -2% | 7%
Cn1cccc1-c1nc2ccccc2[nH]1 | -33% | -19% | 45µM* | ? | ?
CC1CC(C)(C)Nc2ccc(OC(=O)c3ccco3)cc21 (stereo unspecified) | ? | ? | 45µM* | ? | -9%
CCCOC(=O)CN1C(=O)c2ccc(C(=O)OCCC)cc2C1=O | 12% | -9% | 10%[59 µM] | -4% | 41%
O=[N+]([O-])c1ccc(CN2CCN(c3nc4ccccc4s3)CC2)cc1 | -5% | 11% | -17% | ? | -17%
S=C1Cc2ccccc2N1 | 79µM* | -4% | 4.5µM* | -35% | ?
CC(C)CN(C(=O)COC(=O)c1ccc2c(c1)NC(=O)CS2)C1CCS(=O)(=O)C1 (stereo unspecified) | 9% | -2% | ? | 12% | ?
Cc1ncc(CSc2nnnn2-c2ccccc2)c(N)n1 | -6% | -7% | 8%[12.7 µM] | 9% | 10%
COc1cc(/C=N/n2c(-c3ccccc3)n[nH]c2=S)ccc1O | 5µM* | -27% | 2.2µM* | -2% | 4%
C=CCSc1nnc(-c2cc3c(C(F)(F)F)nn(C)c3s2)n1C | 10% | 6% | 71µM* | 1% | 46%
COc1ccc(OC)c(C(=O)C(=O)c2cc(OC)ccc2OC)c1 | -31% | -1% | . | . | -6%
COc1ccc2cc(/C(C)=N/NC(=O)c3cc(C)oc3C)ccc2c1 | . | -2% | . | . | .
Cc1cc(/C=C2/SC(=S)N(c3ccc([N+](=O)[O-])cc3)C2=O)c(C)n1-c1cccnc1 | ? | -3% | 10µM* | ? | -31%
CC1(C)OC(=O)C(=Cc2ccc(-c3ccc(Cl)c(C(=O)O)c3)o2)C(=O)O1 | ? | ? | 14µM* | 79µM* | 19%
COc1ccccc1-c1nnc(NC(=O)C(C)Sc2nncn2C)s1 (stereo unspecified) | -11% | -5% | -35% | . | 47%
O=C(CSc1nc2c(c(=O)n1-c1ccccc1)SCC2)N1CCN(c2ccccc2)CC1 | ? | -2% | 45µM* | -7% | 3%
COc1ccc2c(c1)c(CC(=O)O)c(C)n2C(=O)c1ccccc1 | . | . | 23%[12.7 µM] | . | .
Cc1ccc(CNC(=O)CS(=O)Cc2nc(-c3ccccc3C)oc2C)cc1 (stereo unspecified) | -18% | 5% | 50µM* | -31% | 18%
CC1CN(S(=O)(=O)c2ccc3c(c2)NC(=O)CC(=O)N3)c2ccccc2O1 (stereo unspecified) | -8% | -3% | 5%[59 µM] | 2% | 46%

Assay outcomes: PubChem, National Center for Advancing Translational Sciences (NCATS)
